# Experimental data published in ChEMBL document CHEMBL4888484, “Replenishing the malaria drug discovery pipeline: Screening and hit evaluation of the MMV Hit Generation Library 1 (HGL1) against asexual blood stage Plasmodium falciparum ,using a nano luciferase reporter read-out” (2022).
# The campaign covered roughly 150,000 compounds. About 540 (0.36%) showed an effect of 50% or more. The full list was thinned out, with strong results kept by preference.
# System: Plasmodium falciparum
# Assay: Primary screen in NF54 nanoGlo assay, in single point, at 2uM, 72h; a lower Z score goes with more inhibition
# Type: functional, Erythrocyte
# Details: timepoint 72 hour
SMILES,% Inhibition [%],Z score
C[C@H]1CCCN(c2nc(-c3ccccn3)nc3ccccc23)C1,96,-9.05
CN1CCN(Cc2cc3cc4c(cc3nc2-c2ccc(Cl)cc2)OCO4)CC1=O,53,-6.77
Cc1ccsc1CN(Cc1cccnc1)CC(C)C,-9,0.87
CC(C)c1ccc(-c2nc(CN3CCCCC3)cc(CN3CCCCC3)c2O)cc1,96,-15.06
Cc1nn(C)cc1CN(Cc1ccncc1)C1CCCCC1,8,-1.12
Cn1ncc2c1CCC[C@@H]2NCCc1ccccc1O,-5,0.59
CN(C)c1ccccc1NC(=O)N[C@H]1CCS(=O)(=O)C1,-11,1.66
COc1cc(C)c2[nH]c3c(c(=O)c2c1)CN(CC(=O)Nc1ccc2c(c1)OCCO2)CC3,52,-1.23
C=CCOCC(O)CN(Cc1c(-c2ccccc2)noc1N1CCCCC1C)CC1CCCO1 (stereo not given),30,-0.88
O=C(CC(F)(F)F)N1CCC[C@H](Oc2ncccn2)C1,14,-1.95
CCOc1ccc(-c2noc([C@@H]3Cc4ccccc4N3C(C)=O)n2)cc1Cl,19,-2.19
C[C@H]1CN2C=NC(N3CCN(C(=O)c4ccccc4)CC3)=CC2=N1,-3,0.63
O=C(Cn1cc(F)ccc1=O)N1CCc2ccccc21,-8,1.07
c1ccc(-c2nc3c(c(N4Cc5ccccc5C4)n2)CCNC3)nc1,-4,0.52
O=C(Cn1ncn2nccc2c1=O)Nc1cc(Cl)cc(Cl)c1,-3,0.43
CC(C)=CC1C(C(=O)N(C)CC2COc3ccccc3O2)C1(C)C (stereo not given),-4,0.45
COc1ccc(C[C@@H]2C3=C(CCCC3)CCN2C(=O)c2cc(C)on2)cc1,-5,0.97
Cc1ccc(-c2cc(C(=O)Nc3ncccc3Cl)c3ccccc3n2)s1,3,-0.34
Cc1nn(-c2cnc(N)cn2)c(C)c1Cc1ccccc1,-7,0.91
COc1ccc(C)c2sc(N(Cc3cccnc3)C(=O)c3ccn(C)n3)nc12,-12,2
Cc1cc(NC(=O)Cc2ccc(-c3ccccc3)cc2)n(-c2nc3c(c(=O)[nH]2)CCC3)n1,-4,0.86

SMILES,% Inhibition [%],Z score
Cn1c(COc2ccccc2C(N)=O)nnc1-c1ccc(Cl)cc1,3,-0.35
COc1ccc2cc1Oc1cccc(c1)CO[C@H]1CCN(C(=O)CN3CCC(O)CC3)C[C@H]1NC(=O)CC2,-23,2.88
O=C(c1cc(-c2ccco2)n[nH]1)N1CCC(Oc2ccccn2)CC1,-4,0.71
O[C@@H](CNc1ncnc2sccc12)c1ccc(Cl)c(F)c1,28,-3.21
Cc1ccc(CCC(=O)NC(c2ccccc2)C(C)C(=O)O)o1 (stereo not given),5,-0.67
Cc1ccncc1CN(C)C(=O)[C@]1(O)CCc2cc(Br)ccc2C1,-5,1.08
CC(C)(Oc1ccc(Cl)cc1)C(=O)Nc1c2c(nn1C(C)(C)C)CS(=O)(=O)C2,-14,2.68
CC(C)(C)CN1C[C@@H](NC(=O)COc2ccc3c(c2)OCO3)CC1=O,-1,0.23
COc1cccc(N2C(=O)C[C@]3(CC3(c3ccccc3)c3ccccc3)C2=O)c1,35,-0.08
CN(C)c1ccc([C@@H](CNC(=O)c2cccc(F)c2)c2c[nH]c3ccccc23)cc1,2,-0.26
O=C(c1ccccc1)c1ccc(O)c(CN2CCCN(c3ccc(C(F)(F)F)cn3)CC2)c1O,84,-8.75
CCCc1cc(C(=O)N2C[C@@H]3CC[C@H]2CN(C(C)=O)C3)n(C)n1,3,-0.61
CC1CC(NCCc2cc(F)cc3c2OCOC3)CN1C1CC1 (stereo not given),-5,0.45
Cn1nccc1[C@@H]1CN(C(=O)NCc2ccon2)CCO1,-3,0.43
OCC1(CN2CCCC2)CCN(Cc2ccc(Cl)cc2)CC1,2,-0.36
Cc1cc(C)nc(NCCC[C@H]2CCCCO2)n1,54,0.94
Cc1cc(N2C[C@H]3CC[C@@H](C2)[C@H]3N(C)C)nc(Nc2cccc(O)c2)n1,77,-8.01
FC(F)(F)c1ccc(N2CCC(n3ccnn3)CC2)nn1,0,-0.04
Cc1nccn1C[C@H]1CCCN(C(=O)Cn2cccn2)C1,-3,0.6
CCN1CCN(C2CCN(Cc3c[nH]c4ccccc34)CC2)CC1,5,-0.83
CC12CN(S(=O)(=O)c3ccccc3)C3(C(=O)O)CC1CCC23C (stereo not given),6,-0.98
